From PubChem BioAssay (EPA / NIEHS)
Some compounds were tested as several samples or in several runs, with calls that do not always agree. The source made the active and inactive calls. How the source made its calls: active means hit-call score of the fitted dose curve at least 0.9, where 1 is the maximum; inactive means score below 0.9.

Test: ATG_SREBP_CIS: Attagene CIS-FACTORIAL HepG2 Assay for human Sterol Regulatory Element Binding (SREBP) (AID 2282962)
Conditions: HepG2 Attagene cis-factorial SREBP reporter, mRNA; actives raise or lower the signal
Protocol: ATG_CIS is a cell-based, multiplexed-readout assay that uses HepG2, a human liver cell line, with measurements taken at 24 hours after chemical dosing in a 24-well plate.ATG_SREBP_CIS is one of 52 assay component(s) measured or calculated from the ATG_CIS assay. It is designed to make measurements of mRNA induction, a form of inducible reporter, as detected with fluorescence intensity signals by Reverse transcription polymerase chain reaction (RT-PCR) and Capillary electrophoresis technology.Data from the assay component ATG_SREBP_CIS was analyzed into 1 assay endpoint. This assay endpoint, ATG_SREBP_CIS, was analyzed with bidirectional fitting relative to DMSO as the negative control and baseline of activity. Using a type of inducible reporter, measures of mRNA for gain or loss-of-signal activity can be used to understand the reporter gene at the transcription factor-level as they relate to the gene SREBF1. Furthermore, this assay endpoint can be referred to as a primary readout, because this assay has produced multiple assay endpoints where this one serves a reporter gene function. To generalize the intended target to other relatable targets, this assay endpoint is annotated to the dna binding intended target family, where the subfamily is basic helix-loop-helix leucine zipper.
Human liver HepG2 cells are transiently transfected with multiple reporter transcription units (MRTUs) in 6-well plates using FuGene 6 reagent (Roche; 3 ml FuGene/1 mg DNA). The MRTU constructs are regulated by a cis-regulating element (promoter). […] A major difference between the CIS and TRANS system is that in CIS activities of endogenous TFs are measured, whereas the TRANS assay evaluates changes in activities of exogenous, chimeric NR-Gal4 proteins. […] At the end of 24 hour incubation, total RNA was isolated using TriZol reagent (Invitrogen). The isolated RNA is then reverse-transcribed using oligo(dT) primer and Mo-MLV reverse transcriptase (Invitrogen) with DNAse I (Ambion) treatment for 30 min. The one-tenth of the produced cDNA was amplified by PCR using Taq DNA polymerase (Invitrogen) and two reporter sequence-specific primers. The PCR products were fluorescently labeled by primer extension with 6-arboxyfluorescein (6-FAM) 5'-labeled reporter sequence-specific primer (2 min at 95 C, 20 s at 68 C and 10 min at 72 C) and these products were digested with 5U of HpaI (New England Biolabs) for 2h at 37 C. The fragments were purified using Qiaquick PCR columns (Qiagen), analyzed on an ABI 3130xL genetic analyzer (Applied Biosystems) with peak positions identified by using a set of X-rhodamine (ROX)-labeled MapMarker1000 molecular weight standards (BioVentures). The raw capillary electrophoresis data was processed using Attagraph software (Attagene).

Q: For `C[C@]12C=CC(=O)C=C1CC[C@H]1[C@@H]3C[C@@H](O)[C@](O)(C(=O)CO)[C@@]3(C)C[C@H](O)[C@@]12F`, which outcome is on record?
A: Its outcome is “inactive”.

Q: For `CCOc1ccc2[nH]cc(C(=O)NCc3ccccc3)c(=O)c2n1`, which outcome is on record?
A: Its outcome is “inactive”.

Q: Which outcome does the source give for `CC(=O)c1ccccc1` here?
A: The outcome was “inactive”.

Q: With `CCCC(CCC)C(=O)O` as the compound, how does the outcome read?
A: The outcome was “inactive”.

Q: For `OCc1c[nH]c2ccccc12`, which outcome is on record?
A: The outcome was “inactive”.

Q: For `CCc1cccc(CC)c1N`, which outcome is on record?
A: The outcome was “inactive”.

Q: With `CCCOc1ccc(S(=O)(=O)N2CCN(CC)CC2)cc1-c1nc2c(CC)n(Cc3ccccn3)nc2c(=O)[nH]1` as the compound, how does the AC50 read?
A: The AC50 was 27.5 µM (active).

Q: For `OC[C@H]1O[C@@H]2O[C@H]3[C@H](O)[C@@H](O)[C@@H](O[C@H]4[C@H](O)[C@@H](O)[C@@H](O[C@H]5[C@H](O)[C@@H](O)[C@@H](O[C@H]6[C@H](O)[C@@H](O)[C@@H](O[C@H]7[C@H](O)[C@@H](O)[C@@H](O[C@H]1[C@H](O)[C@H]2O)O[C@@H]7CO)O[C@@H]6CO)O[C@@H]5CO)O[C@@H]4CO)O[C@@H]3CO`, which outcome is on record?
A: Its outcome is “inactive”.

Q: Which outcome does the source give for `C=CN1CCCC1=O` here?
A: The outcome was “inactive”.

Q: With `O=C(O)CO` as the compound, how does the outcome read?
A: Its outcome is “inactive”.

Q: For `C[C@@H](Oc1ccc(CNC(=O)c2cccnc2Oc2ccc3c(c2)OCO3)c(F)c1)C(=O)O`, which outcome is on record?
A: The outcome was “inactive”.

Q: Which outcome does the source give for `O=C(O)[C@H](O)[C@@H](O)C(=O)O` here?
A: The outcome was “inactive”.

Q: For `COCc1nnc(-c2ccc[n+]([O-])c2)n1-c1c(Cl)c(Cl)cc2[nH]c(=O)c(=O)[nH]c12`, which outcome is on record?
A: The outcome was “inactive”.

Q: Which outcome does the source give for `O=C(N[C@H](CO)[C@H](O)c1ccc([N+](=O)[O-])cc1)C(Cl)Cl` here?
A: Its outcome is “inactive”.

Q: For `O=S(=O)(O)c1ccc(N=Nc2c(O)ccc3cc(S(=O)(=O)O)ccc23)cc1`, which outcome is on record?
A: The outcome was “inactive”.

Q: With `NCC(F)(F)C(F)(F)C(F)(F)C(F)(F)F` as the compound, how does the outcome read?
A: Its outcome is “inactive”.

Q: For `O=S(=O)(O)CCC(F)(F)C(F)(F)C(F)(F)C(F)(F)C(F)(F)C(F)(F)F`, which outcome is on record?
A: The outcome was “inactive”.

Q: For `NC(=O)N(O)[C@@H]1COc2cc(OCc3ccccc3)ccc21`, which outcome is on record?
A: Its outcome is “inactive”.

Q: For `OCCNCCO`, which outcome is on record?
A: The outcome was “inactive”.

Q: For `S=P(N1CC1)(N1CC1)N1CC1`, which AC50 is on record?
A: The AC50 was 157 µM (active).

Q: What about the outcome of the same compound?
A: Its outcome is “inactive”.

Q: Which AC50 does the source give for `O=C(NO)C1(NS(=O)(=O)c2ccc(Oc3ccc(F)cc3)cc2)CCOCC1` here?
A: Its AC50 is 31.2 µM (active).

Q: For `OCC(CO)(CO)CO`, which outcome is on record?
A: The outcome was “inactive”.

Q: With `COc1cc2c(c(OC)c1OC)-c1ccc(OC)c(=O)cc1[C@@H](NC(C)=O)CC2` as the compound, how does the outcome read?
A: The outcome was “inactive”.

Q: Which outcome does the source give for `Cc1cccc(O)c1C` here?
A: Its outcome is “inactive”.

Q: Which AC50 does the source give for `CCCCCCCCCCCCCCO` here?
A: The AC50 was 171 µM (active).

Q: For `O=c1[nH]cnc2c1ncn2[C@H]1CC[C@@H](CO)O1`, which outcome is on record?
A: Its outcome is “inactive”.

Q: For `CC1(C)C(=O)N(Cl)C(=O)N1Cl`, which outcome is on record?
A: Its outcome is “inactive”.

Q: Which outcome does the source give for `FC(F)=C(F)C(F)(F)C(F)(F)C(F)(F)C(F)(F)C(F)(F)C(F)(F)F` here?
A: The outcome was “inactive”.

Q: Which outcome does the source give for `c1ccc2c(c1)-c1cccc3c1c-2cc1ccccc13` here?
A: Its outcome is “inactive”.

Q: With `FC(F)C(F)(F)COCC1CO1` (stereo not given) as the compound, how does the outcome read?
A: Its outcome is “inactive”.

Q: With `CC[C@H](C)C(=O)O[C@H]1C[C@H](O)C=C2C=C[C@H](C)[C@H](CC[C@@H](O)C[C@@H](O)CC(=O)O)[C@H]21` as the compound, how does the outcome read?
A: Its outcome is “inactive”.

Q: With `Cc1nc(-c2ccccn2)ncc1C(=O)Nn1cc(C)c2cc(F)ccc21` as the compound, how does the outcome read?
A: Its outcome is “inactive”.

Q: Which outcome does the source give for `Cn1c(=O)c2[nH]cnc2n(C)c1=O` here?
A: Its outcome is “inactive”.

Q: With `Cn1cc[nH]c1=S` as the compound, how does the outcome read?
A: The outcome was “inactive”.

Q: With `c1ccc(C(O[C@@H]2CCCN(CCc3ccc4c(c3)OCO4)C2)c2ccccc2)cc1` as the compound, how does the AC50 read?
A: Its AC50 is 10.7 µM (active).

Q: With `CC(C)CCCCCCOC(=O)C1CCCCC1C(=O)OCCCCCCC(C)C` (stereo not given) as the compound, how does the outcome read?
A: Its outcome is “inactive”.

Q: With `CCCCN1C(=O)[C@@H]([C@H](O)C2CCCCC2)NC(=O)C12CCN(Cc1ccc(Oc3ccc(C(=O)O)cc3)cc1)CC2` as the compound, how does the outcome read?
A: Its outcome is “inactive”.

Q: Which outcome does the source give for `CC(C)C(=O)Nc1ccc([N+](=O)[O-])c(C(F)(F)F)c1` here?
A: Its outcome is “inactive”.

Q: With `CCCc1ccccc1` as the compound, how does the outcome read?
A: The outcome was “inactive”.
